In PubChem BioAssay (Tox21):
Calls of active or inactive are those of the source. Entries that show only a call come without a potency. Unless noted, calls come from the whole dose curve; as a rule, active = well fitted curve in the direction sought with a large enough effect in the repeat runs; inconclusive = weak or mixed curves; inactive = no such curve, though single readings can be large; an effect the other way counts as inactive or inconclusive.

Experiments:
[1] = qHTS assay to identify small molecule antagonists of the thyroid receptor (TR) signaling pathway - cell viability counter screen (AID 743064); note: nearly all actives have a fitted effect of over 50% in size; note: potency is the fitted concentration of half-maximal effect
In short: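 Same-well viability check: GH3.TRE-Luc cells stimulated with 1 nM T3 alongside test compound for 23.5 h, followed by CellTiter-Fluor fluorescence.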

[2] = qHTS assay to identify small molecule antagonists of the thyroid receptor (TR) signaling pathway (AID 743065); note: nearly all actives have a fitted effect of over 55% in size; note: potency is the fitted concentration of half-maximal effect
In short: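 GH3.TRE-Luc rat pituitary cells (two TREs driving luciferase) were dosed with compound, then stimulated with 1 nM T3 (final) for 23.5 h at 37 C. ONE-Glo luminescence was the read-out, with CellTiter-Fluor fluorescence as the cytotoxicity counter-screen.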

[3] = system: thyroid hormone receptor (rat, GH3 cells); test: qHTS assay to identify small molecule agonists of the thyroid receptor (TR) signaling pathway (AID 743066; calls by dose curve)
[4] = molecular target: Estrogen receptor (Homo sapiens) (UniProt P03372); test: qHTS assay to identify small molecule antagonists of the estrogen receptor alpha (ER-alpha) signaling pathway (AID 743069; active = well fitted curve in the direction sought with a large enough effect in the signal ratio in the repeat runs, not every such curve was filed as active; inconclusive = weak or mixed curves, or effect the other way; inactive = no such curve, though single readings can be large or run the other way; the % refers to the signal ratio; note: potency is the fitted concentration of half-maximal effect)
In short: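 In this cell-based reporter format, GripTite HEK293 cells harbouring ER-alpha-UAS-bla were grown overnight with 2% charcoal-stripped FBS, dosed with DMSO-dissolved compounds, then challenged with 17beta-estradiol. After 18 hr at 37C, beta-lactamase activity was detected by FRET fluorescence.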

[5] = qHTS assay to identify small molecule antagonists of the estrogen receptor alpha (ER-alpha) signaling pathway - cell viability counter screen (AID 743074; calls by dose curve; note: nearly all actives have a fitted effect of over 45% in size)
[6] = molecular target: Estrogen receptor (Homo sapiens) (UniProt P03372); test: qHTS assay to identify small molecule agonists of the estrogen receptor alpha (ER-alpha) signaling pathway (AID 743075; calls by dose curve; note: potency is the fitted concentration of half-maximal effect)
[7] = molecular target: Estrogen receptor (Homo sapiens) (UniProt P03372); test: qHTS assay to identify small molecule agonists of the estrogen receptor alpha (ER-alpha) signaling pathway using the BG1 cell line (AID 743079); settings: BG1Luc4E2 cells, ERE-luciferase agonist, 22 h; activation: at 70.3 µM (top of the series); note: nearly all actives have a fitted effect of over 20% in size; note: potency is the fitted concentration of half-maximal effect
[8] = qHTS assay to identify small molecule antagonists of the estrogen receptor alpha (ER-alpha) signaling pathway using the BG1 cell line (AID 743080; calls by dose curve;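 note: BG1 cells stimulated with 17beta-estradiol alongside compound; nearly all actives have a fitted effect of over 25% in size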)
In short: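 Quantitative HTS on the Tox21 10K library: BG1 cells with endogenous ER-alpha and ERE-luciferase reporter, 17beta-estradiol stimulation, 21.5 h compound exposure, luminescence endpoint with parallel fluorescence cytotoxicity counter-read.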

[9] = qHTS assay to identify small molecule antagonists of the estrogen receptor alpha (ER-alpha) signaling pathway using the BG1 cell line - cell viability counter screen (AID 743081);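 note: compound given together with 17beta-estradiol as the ER stimulus; nearly all actives have a fitted effect of over 45% in size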
Aromatase (Homo sapiens) = Aromatase (Homo sapiens) (UniProt P11511); test: qHTS assay to identify aromatase inhibitors (AID 743083); note: nearly all actives have a fitted effect of over 55% in size
[10] = qHTS assay to identify aromatase inhibitors - cell viability counter screen (AID 743084);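 note: cells stimulated with testosterone during compound exposure; nearly all actives have a fitted effect of over 55% in size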
[11] = molecular target: Aryl hydrocarbon receptor (Homo sapiens) (UniProt P35869); test: qHTS assay to identify small molecule that activate the aryl hydrocarbon receptor (AhR) signaling pathway (AID 743085);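 note: HG2L7.5c1 human HepG2 liver cells with stably integrated DRE-driven firefly reporter; nearly all actives have a fitted effect of over 15% in size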
In short: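 Reporter assay in engineered HepG2 line HG2L7.5c1, whose plasmid carries twenty dioxin responsive elements upstream of firefly luciferase. Treatment lasted 24 h at 37C; ONE-Glo luminescence gauged induction.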

[12] = qHTS assay to identify small molecule that activate the aryl hydrocarbon receptor (AhR) signaling pathway - cell viability counter screen (AID 743086);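 note: HepG2 liver cells carrying the AhR DRE luciferase reporter; nearly all actives have a fitted effect of over 45% in size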
In short: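 HepG2-AhR-luc (HG2L7.5c1) cells, 4000/well, treated 24 h at 37 C with compound; viability measured as CellTiter-Fluor fluorescence after 30 min in the same wells as the luciferase read.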

[13] = molecular target: Peroxisome proliferator-activated receptor gamma (Homo sapiens) (UniProt P37231); test: qHTS assay to identify small molecule agonists of the peroxisome proliferator-activated receptor gamma (PPARg) signaling pathway (AID 743094; active = well fitted activation curve with a large enough effect in the signal ratio in the repeat runs, not every such curve was filed as active; inconclusive = weak or mixed curves, or effect the other way; inactive = no such curve, though single readings can be large or run the other way; the % refers to the signal ratio)
In short: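 Fluorescence-based beta-lactamase readout in HEK293H PPARg UAS-bla cells after 17 h compound exposure (37C) and 1 h B/G FRET substrate incubation at room temperature.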

[14] = molecular target: Peroxisome proliferator-activated receptor gamma (Homo sapiens) (UniProt P37231); test: qHTS assay to identify small molecule antagonists of the peroxisome proliferator-activated receptor gamma (PPARg) signaling pathway (AID 743191; calls by dose curve; note: nearly all actives have a fitted effect of over 30% in size)
In short: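 GeneBLAzer PPARg UAS-bla HEK293H cells, 5 h post-plating, exposed to compounds 17 h at 37C. LiveBLAzer B/G FRET substrate added for 1 h at room temperature; beta-lactamase reporter read by fluorescence intensity.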

[15] = qHTS assay for small molecule agonists of the antioxidant response element (ARE) signaling pathway - cell viability counter screen (AID 743203; calls by dose curve; note: nearly all actives have a fitted effect of over 55% in size)
In short: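 Parallel cytotoxicity read-out for the ARE-bla screen: HepG2 reporter cells, 16 hrs with compounds, then CellTiter-Glo luminescence.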

[16] = qHTS assay for small molecule activators of the heat shock response signaling pathway - cell viability counter screen (AID 743209); note: nearly all actives have a fitted effect of over 50% in size
In short: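 To flag cytotoxic compounds, HSE-bla HeLa cells plated at 1500 cells/well were dosed for 5 h at 37 C, followed by the reporter FRET read and then CellTiter-Glo, with luminescence recorded 30 min after reagent addition.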

[17] = qHTS assay for small molecule activators of the heat shock response signaling pathway (AID 743210; active = well fitted activation curve with a large enough effect in the signal ratio in the repeat runs, with a control signal flat, not every such curve was filed as active; inconclusive = weak or mixed curves; the % refers to the signal ratio;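 note: HeLa cells with beta-lactamase reporter driven by heat shock elements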)
In short: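 Following overnight attachment, HSE-bla HeLa cells received test compounds for 5 h at 37 C; beta-lactamase activity was then detected via FRET substrate fluorescence.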

[18] = qHTS assay for small molecule agonists of the antioxidant response element (ARE) signaling pathway (AID 743202; active = well fitted activation curve with a large enough effect in the signal ratio in the repeat runs, not every such curve was filed as active; inconclusive = weak or mixed curves, or effect the other way; inactive = no such curve, though single readings can be large or run the other way; the % refers to the signal ratio)
In short: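 HepG2 ARE-bla cells; 16 h treatment at 37 C; FRET-based beta-lactamase fluorescence read after 2 h substrate incubation at room temperature.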

[19] = qHTS assay to identify small molecule antagonists of the peroxisome proliferator-activated receptor gamma (PPARg) signaling pathway - cell viability counter screen (AID 743194); note: nearly all actives have a fitted effect of over 55% in size
In short: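 Cytotoxicity counter screen in PPARg-bla HEK293H cells, same wells as reporter assay. Compounds plus 50 nM rosiglitazone (final) for 17 h at 37 C, then viability read by CellTiter-Glo luminescence.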

Chain of Peroxisome proliferator-activated receptor gamma (Homo sapiens) (P37231 whole entry, looked up): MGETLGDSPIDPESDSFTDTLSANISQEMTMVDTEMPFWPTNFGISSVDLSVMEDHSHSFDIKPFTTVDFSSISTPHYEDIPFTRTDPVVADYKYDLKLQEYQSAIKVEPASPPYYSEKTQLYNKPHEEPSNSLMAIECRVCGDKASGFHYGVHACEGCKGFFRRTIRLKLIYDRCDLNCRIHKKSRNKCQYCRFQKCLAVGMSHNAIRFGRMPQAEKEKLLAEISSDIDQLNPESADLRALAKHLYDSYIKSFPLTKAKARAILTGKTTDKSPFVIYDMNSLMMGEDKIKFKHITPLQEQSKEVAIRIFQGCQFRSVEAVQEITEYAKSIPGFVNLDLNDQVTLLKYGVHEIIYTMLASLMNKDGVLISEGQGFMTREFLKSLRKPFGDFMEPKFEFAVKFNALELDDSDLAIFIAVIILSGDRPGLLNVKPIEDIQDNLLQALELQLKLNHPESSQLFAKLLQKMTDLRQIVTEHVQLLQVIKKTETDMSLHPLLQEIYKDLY
Chain of Aryl hydrocarbon receptor (Homo sapiens) (P35869 whole entry, looked up): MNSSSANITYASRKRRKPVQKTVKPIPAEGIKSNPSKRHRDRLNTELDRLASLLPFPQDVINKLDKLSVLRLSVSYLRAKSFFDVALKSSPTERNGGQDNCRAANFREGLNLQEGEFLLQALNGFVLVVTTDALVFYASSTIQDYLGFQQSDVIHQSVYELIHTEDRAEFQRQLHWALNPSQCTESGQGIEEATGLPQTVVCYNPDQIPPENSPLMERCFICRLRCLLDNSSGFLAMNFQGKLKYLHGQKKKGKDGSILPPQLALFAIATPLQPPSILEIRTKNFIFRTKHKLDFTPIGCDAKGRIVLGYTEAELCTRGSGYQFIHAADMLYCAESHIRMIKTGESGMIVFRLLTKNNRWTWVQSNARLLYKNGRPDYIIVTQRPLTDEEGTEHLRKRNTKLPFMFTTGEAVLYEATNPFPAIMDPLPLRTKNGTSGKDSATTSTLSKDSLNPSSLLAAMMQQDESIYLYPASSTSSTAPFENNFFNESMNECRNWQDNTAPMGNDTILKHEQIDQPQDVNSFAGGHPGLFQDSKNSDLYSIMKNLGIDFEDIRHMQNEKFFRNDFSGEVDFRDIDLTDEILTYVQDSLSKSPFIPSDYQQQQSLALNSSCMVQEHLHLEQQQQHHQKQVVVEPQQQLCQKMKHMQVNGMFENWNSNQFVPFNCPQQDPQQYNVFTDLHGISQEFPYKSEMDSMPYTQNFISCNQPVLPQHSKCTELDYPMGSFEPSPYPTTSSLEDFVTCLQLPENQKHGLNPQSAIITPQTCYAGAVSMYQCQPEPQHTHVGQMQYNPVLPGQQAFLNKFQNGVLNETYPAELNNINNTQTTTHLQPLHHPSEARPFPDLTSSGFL
Chain of Estrogen receptor (Homo sapiens) (P03372 whole entry, looked up): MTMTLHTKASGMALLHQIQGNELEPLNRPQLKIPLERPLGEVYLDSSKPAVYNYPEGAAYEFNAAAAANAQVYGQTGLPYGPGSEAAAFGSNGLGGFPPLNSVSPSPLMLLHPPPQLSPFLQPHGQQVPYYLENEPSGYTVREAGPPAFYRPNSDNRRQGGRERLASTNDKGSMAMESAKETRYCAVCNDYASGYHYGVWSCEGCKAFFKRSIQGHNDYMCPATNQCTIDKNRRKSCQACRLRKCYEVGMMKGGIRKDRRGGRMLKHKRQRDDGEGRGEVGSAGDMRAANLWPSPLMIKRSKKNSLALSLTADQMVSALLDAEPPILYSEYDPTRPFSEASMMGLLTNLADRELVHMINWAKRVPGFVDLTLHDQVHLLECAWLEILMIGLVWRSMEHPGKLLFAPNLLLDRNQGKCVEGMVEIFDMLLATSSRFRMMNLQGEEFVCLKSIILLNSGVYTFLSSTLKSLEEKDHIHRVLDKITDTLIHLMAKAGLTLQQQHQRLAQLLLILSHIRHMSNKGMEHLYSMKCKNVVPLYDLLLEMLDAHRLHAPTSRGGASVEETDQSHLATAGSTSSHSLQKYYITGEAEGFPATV
Chain of Aromatase (Homo sapiens) (P11511 whole entry, looked up): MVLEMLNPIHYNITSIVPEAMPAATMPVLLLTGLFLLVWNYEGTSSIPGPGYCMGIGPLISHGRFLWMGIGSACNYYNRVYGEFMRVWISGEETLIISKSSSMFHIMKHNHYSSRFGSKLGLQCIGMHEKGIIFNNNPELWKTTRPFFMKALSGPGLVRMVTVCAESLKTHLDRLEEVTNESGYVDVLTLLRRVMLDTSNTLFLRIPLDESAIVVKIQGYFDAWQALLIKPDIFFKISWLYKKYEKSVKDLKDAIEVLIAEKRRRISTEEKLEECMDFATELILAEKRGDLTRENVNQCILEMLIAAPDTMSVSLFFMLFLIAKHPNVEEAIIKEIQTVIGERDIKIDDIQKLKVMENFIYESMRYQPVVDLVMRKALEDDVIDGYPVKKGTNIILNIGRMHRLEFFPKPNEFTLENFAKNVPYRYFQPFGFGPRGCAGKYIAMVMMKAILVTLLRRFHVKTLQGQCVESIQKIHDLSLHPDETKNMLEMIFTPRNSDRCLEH

| SMILES | Potency [1] | Potency [2] | outcome [3] | Potency [4] | Potency [5] | Potency [6] | Potency [7] | Potency [8] | Potency [9] | Potency (Aromatase (Homo sapiens)) | Potency [10] | Potency [11] | Potency [12] | Potency [13] | Potency [14] | Potency [15] | Potency [16] | Potency [17] | Potency [18] | Potency [19] |
| --- | --- | --- | --- | --- | --- | --- | --- | --- | --- | --- | --- | --- | --- | --- | --- | --- | --- | --- | --- | --- |
| Cc1ccc(CO)cc1 | inactive | inactive | inactive | inactive | inactive | inactive | inactive | inactive | inactive | inactive | inactive | inactive | inactive | inactive | inactive | inactive | inactive | inactive | – | – |
| Cc1ccc(C(C)(C)O)cc1 | inactive | inactive | inactive | inactive | inactive | inactive | inactive | inactive | inactive | inactive | inactive | inactive | inactive | inactive | inactive | inactive | inactive | – | inactive | – |
| Cc1cscn1 | inactive | inactive | inactive | inactive | inactive | inactive | inactive | inactive | inactive | inactive | inactive | inactive | inactive | inactive | – | inactive | inactive | inactive | inactive | inactive |
| COC(=O)CCS | inactive | inactive | inactive | inactive | inactive | inactive | inactive | inactive | inactive | inactive | inactive | inactive | inactive | – | inactive | inactive | inactive | – | inactive | – |
| COc1ncnc(NS(=O)(=O)c2ccc(N)cc2)c1OC | inactive | inactive | inactive | inactive | inactive | inactive | inactive | inactive | inactive | inactive | inactive | inactive | inactive | inactive | – | inactive | inactive | inactive | – | inactive |
| NCCNCCO | inactive | inactive | inactive | inactive | inactive | inactive | inactive | inactive | inactive | inactive | inactive | inactive | inactive | inactive | inactive | inactive | inactive | – | inactive | inactive |
| Nc1ncnc2c1ncn2[C@H]1CC[C@@H](CO)O1 | inactive | inactive | inactive | inactive | inactive | inactive | inactive | inactive | inactive | inactive | inactive | inactive | inactive | inactive | – | inactive | inactive | – | inactive | inactive |
| CC(C)=CCC/C(C)=C/CC/C(C)=C/CCC(=O)OC/C=C(\C)CCC=C(C)C | inactive | inactive | inactive | inactive | inactive | inactive | inactive | inactive | inactive | inactive | inactive | inactive | inactive | inactive | inactive | inactive | inactive | inactive | inactive | inactive |
| C1C[C@@H]2[C@H]3CC[C@H](C3)[C@@H]2C1 | inactive | inactive | inactive | inactive | inactive | inactive | inactive | inactive | inactive | inactive | inactive | inactive | inactive | inactive | inactive | inactive | inactive | inactive | inactive | inactive |
| C[C@@H](CN(C)C)CN1c2ccccc2Sc2ccccc21 | 4.03 µM (active) | 10.1 µM (active) | inactive | inactive | inactive | inactive | inactive | inactive | inactive | inactive | inactive | inactive | inactive | inactive | – | inactive | inactive | inactive | – | – |
| CCC(C)(C)OC | inactive | inactive | inactive | inactive | inactive | 54.7 µM [activator] (active) | 68.2 µM (active) | inactive | inactive | inactive | inactive | inactive | inactive | inactive | inactive | inactive | inactive | – | inactive | inactive |
| CCCC(=O)C(=O)O | inactive | inactive | inactive | inactive | inactive | inactive | inactive | inactive | inactive | inactive | – | inactive | inactive | – | – | inactive | inactive | inactive | – | – |
| C[C@]1(Cn2ccnn2)[C@H](C(=O)O)N2C(=O)C[C@H]2S1(=O)=O | inactive | inactive | inactive | 2.39 µM [inconclusive] (active) | inactive | – | inactive | inactive | – | inactive | inactive | – | inactive | – | – | inactive | inactive | – | – | inactive |
| CCC(C)COC(C)=O (stereo unspecified) | inactive | inactive | inactive | inactive | inactive | inactive | inactive | inactive | inactive | inactive | inactive | – | inactive | – | – | inactive | – | – | inactive | inactive |
| Cc1cc(C)c(N)cc1C | inactive | inactive | inactive | inactive | inactive | inactive | inactive | inactive | inactive | – | inactive | – | inactive | inactive | – | inactive | inactive | inactive | inactive | inactive |
| Brc1cc(Br)c(Oc2cc(Br)c(Br)cc2Br)cc1Br | inactive | inactive | inactive | inactive | inactive | inactive | inactive | inactive | inactive | – | – | – | – | – | – | inactive | inactive | – | inactive | inactive |
